Experimental findings from PubChem BioAssay (Tox21) are described below.

Values without a mark were called inactive. Results filed as inconclusive are left out. Activity calls are given as the source filed them. Calls come from the whole dose curve; as a rule, active = well fitted curve in the direction sought with a large enough effect in the repeat runs; inconclusive = weak or mixed curves; inactive = no such curve, though single readings can be large; an effect the other way counts as inactive or inconclusive.

Assay [1] is described as follows: qHTS RealTime-Glo MT Cell Viability Assay in HepG2 cells - 24 hour (AID 1224867). Note: nearly all actives have a fitted effect of over 50% in size. In a few lines:
(§1)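 Tox21 10K library screened in qHTS format on HepG2 cells carrying RealTime-Glo reagents. Compounds were added after a 5 h preincubation, and the luminescent signal from continuous culture was measured repeatedly during 40 h treatment.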

The nature of assay [2]: qHTS RealTime-Glo MT Cell Viability Assay in HEK293 cells - 32 hour (AID 1224868). Note: top concentration of the series differs between compounds; nearly all actives have a fitted effect of over 50% in size. In a few lines:
(§2)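 Luminescence generated by NanoLuc from substrate produced by living HEK293 cells served as the viability signal. Each value reflects the reading at its stated time point during continuous 40 h compound exposure at 37 C.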
(In qHTS, concentration-response curves come from the screen itself.)

A short description of assay [3]: A CellTox Green Cytotoxicity Assay to monitor cytotoxicity in HEK293 cells - 0 hour (AID 1224869). Note: nearly all actives have a fitted effect of over 50% in size. Note: potency is the fitted concentration of half-maximal effect. In a few lines: (§3)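 Homogeneous no-lysis format: HEK293 cell suspension mixed with CellTox Green reagent, seeded, incubated 5 h at 37 C/5% CO2, then dosed by pintool with compound in DMSO.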
Assay [4] can be described thus: qHTS RealTime-Glo MT Cell Viability Assay in HepG2 cells - 40 hour (AID 1224870). Note: nearly all actives have a fitted effect of over 50% in size. The procedure, abridged: (§4)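 Real-time viability: cells seeded at 600 per well together with NanoLuc and cell-permeant prosubstrate, compounds added after 5 h incubation. Luminescence tracked at 0, 8, 16, 24, 32 and 40 h of exposure.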
Assay [5] can be described thus: qHTS RealTime-Glo MT Cell Viability Assay in HEK293 cells - 16 hour (AID 1224872). In a few lines:
as §2

A short description of assay [6]: qHTS RealTime-Glo MT Cell Viability Assay in HepG2 cells - 8 hour (AID 1224873). Note: nearly all actives have a fitted effect of over 55% in size. In a few lines: as §4
The nature of assay [7]: qHTS RealTime-Glo MT Cell Viability Assay in HEK293 cells - 40 hour (AID 1224874). Note: nearly all actives have a fitted effect of over 50% in size. To be noted: RealTime-Glo luminescence; max response: stronger effect = lower value. In a few lines:
(§5)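 Measured as luminescence from the same continuously cultured HEK293 wells at successive time points (0, 8, 16, 24, 32, 40 h) after compound addition. Reagent present from seeding; dosing at 5 h; incubation 37 C.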

Assay [8] in a line: A CellTox Green Cytotoxicity Assay to monitor cytotoxicity in HEK293 cells - 24 hour (AID 1224875). Note: series mostly up to about 77 µM; nearly all actives have a fitted effect of over 45% in size. The procedure, abridged:
as §3

Assay [9] can be described thus: A CellTox Green Cytotoxicity Assay to monitor cytotoxicity in HepG2 cells - 16 hour (AID 1224876). Note: nearly all actives have a fitted effect of over 45% in size. Note: potency is the fitted concentration of half-maximal effect. The procedure, abridged:
(§6)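 Fluorescent DNA-binding dye, 600 HepG2 cells/well, 5 h preincubation then compound in DMSO; same plates read at 0–40 h, 37 C.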

The nature of assay [10]: qHTS RealTime-Glo MT Cell Viability Assay in HepG2 cells - 32 hour (AID 1224877). Note: nearly all actives have a fitted effect of over 55% in size. In a few lines: as §1
Assay [11] is described as follows: A CellTox Green Cytotoxicity Assay to monitor cytotoxicity in HepG2 cells - 24 hour (AID 1224878). Note: nearly all actives have a fitted effect of over 45% in size. Note: potency is the fitted concentration of half-maximal effect. The procedure, abridged:
as §6

A short description of assay [12]: A CellTox Green Cytotoxicity Assay to monitor cytotoxicity in HepG2 cells - 40 hour (AID 1224879). Note: nearly all actives have a fitted effect of over 40% in size. Note: potency is the fitted concentration of half-maximal effect. The procedure, abridged:
as §6

Assay [13] can be described thus: qHTS RealTime-Glo MT Cell Viability Assay in HEK293 cells - 0 hour (AID 1224880). Note: top concentration of the series differs between compounds; nearly all actives have a fitted effect of over 45% in size. In a few lines:
as §5

A short description of assay [14]: A CellTox Green Cytotoxicity Assay to monitor cytotoxicity in HEK293 cells - 32 hour (AID 1224881). Note: nearly all actives have a fitted effect of over 40% in size. Note: potency is the fitted concentration of half-maximal effect. In a few lines:
as §3

A short description of assay [15]: A CellTox Green Cytotoxicity Assay to monitor cytotoxicity in HepG2 cells - 0 hour (AID 1224882). Note: nearly all actives have a fitted effect of over 35% in size. Note: potency is the fitted concentration of half-maximal effect. In a few lines:
as §6

Assay [16] in a line: A CellTox Green Cytotoxicity Assay to monitor cytotoxicity in HepG2 cells - 32 hour (AID 1224883). Note: nearly all actives have a fitted effect of over 50% in size. Note: potency is the fitted concentration of half-maximal effect. The procedure, abridged:
as §6

The nature of assay [17]: A CellTox Green Cytotoxicity Assay to monitor cytotoxicity in HEK293 cells - 8 hour (AID 1224884). Note: nearly all actives have a fitted effect of over 35% in size. Note: potency is the fitted concentration of half-maximal effect. In a few lines: as §3
The nature of assay [18]: qHTS RealTime-Glo MT Cell Viability Assay in HepG2 cells - 16 hour (AID 1224885). Note: nearly all actives have a fitted effect of over 50% in size. The procedure, abridged:
as §1

Assay [19] in a line: A CellTox Green Cytotoxicity Assay to monitor cytotoxicity in HEK293 cells - 40 hour (AID 1224871). Note: nearly all actives have a fitted effect of over 45% in size. In a few lines: as §3
% is set by controls: 0 for no effect and ±100 for the full control effect.

For `O=C(Cl)c1ccccc1[N+](=O)[O-]`, the molecule was called inactive in assay [1], in [4], in assay [6], in assay [10] and in assay [18]. The Potency entry in assay [2], in assay [3], in assay [5], in [8], in [9] and in [11] was “inactive” each time. For the same molecule, the Potency entry in [12], in assay [13], in assay [14], in assay [15], in assay [16] and in assay [17] was “inactive” in each case. The max response in assay [7] is 9.73%.

Turning to `CC1OCCC1=O` (centres undefined), the molecule was classed as inactive in assay [1], in assay [4], in assay [6], in assay [10] and in assay [18]. Further, the Potency entry in assay [2], in assay [3], in assay [5], in assay [9], in assay [11] and in assay [12] was “inactive” each time. Moreover, the Potency result in [13], in assay [14], in assay [15], in assay [16] and in assay [17] was “inactive” each time. The max response in assay [7] is 3.12%.

Regarding `C=CC(=O)OCC1CCCO1` (centres undefined), the outcome in [1], in assay [4], in assay [6], in assay [10] and in [18] was inactive. Also, the Potency result in assay [2], in assay [3], in assay [5], in assay [8], in assay [9] and in assay [11] was “inactive” in each case. For the same molecule, the Potency entry in [12], in [13], in [14], in assay [16] and in assay [17] was “inactive” in each case. In addition, the max response in [7] was 0.647%.

`CCCCCCCCCOC(=O)CCCCC(=O)OCCCCCCC`: the call in [1], in [4], in assay [6], in [10] and in [18] was inactive. In addition, the Potency entry in assay [2], in assay [5] and in [13] was “inactive” throughout. Further, the Potency was 43.6 µM (active) in assay [3]; 24.5 µM (active) in [9]; 24.5 µM (active) in assay [11]; 24.5 µM (active) in assay [12]; 24.5 µM (active) in [14]; 27.5 µM (active) in assay [15]. The Potency in assay [16] is 24.5 µM (active); in assay [17] it was 38.9 µM (active). In addition, the max response in assay [7] is 0.901%.

On to `O=C=NCC1CCCC(CN=C=O)C1` (centres undefined), for which the molecule was called inactive in assay [1], in [6], in [10] and in [18]. Moreover, the Potency result in assay [2], in [3], in assay [19], in [5], in assay [9] and in assay [11] was “inactive” each time. The Potency entry in assay [12], in [13], in assay [14], in assay [15], in [16] and in [17] was “inactive” throughout. The max response in assay [7] is 1.36%.

For the molecule `CCCSSCCC`, the molecule was classed as inactive in assay [1], in assay [6], in assay [10] and in assay [18]. Also, the Potency result in assay [2], in [3], in assay [19], in [5], in assay [8] and in assay [9] was “inactive” throughout. Also, the Potency entry in [11], in assay [12], in assay [13], in [14], in assay [16] and in [17] was “inactive” each time. For the same molecule, the max response in assay [7] is 2.19%.

In the case of `CCOc1cccc(N)c1`, the call in assay [1], in [6], in assay [10] and in assay [18] was inactive. Moreover, the Potency entry in assay [2], in assay [3], in assay [5], in assay [8], in assay [9] and in assay [11] was “inactive” each time. For the same molecule, the Potency entry in [12], in assay [13], in assay [14], in assay [15], in [16] and in assay [17] was “inactive” throughout. The max response in assay [7] is 2.76%.

As for `N#CCC(=O)NN`, the result in assay [1], in [10] and in [18] was inactive. Besides, the Potency result in [2], in [3], in assay [19], in [5], in assay [8] and in assay [9] was “inactive” in each case. Also, the Potency entry in [11], in assay [12], in [13], in [14], in [15] and in [16] was “inactive” in each case. For the same molecule, the Potency result in assay [17] is “inactive”. Moreover, in [7], the max response was 1.05%.

On to `COC(=O)/C=C\C(=O)O`, for which the outcome in [1], in [6], in assay [10] and in assay [18] was inactive. The Potency result in [2], in [3], in assay [19], in assay [5], in assay [8] and in assay [9] was “inactive” each time. The Potency entry in [11], in assay [12], in assay [13], in assay [14], in assay [15] and in assay [16] was “inactive” throughout. For the same molecule, the Potency result in [17] was “inactive”. The max response in assay [7] is 0.0191%.

With `CC(=O)CCC1=C(C)CCCC1(C)C`, the molecule was classed as inactive in assay [1], in assay [4], in assay [6], in [10] and in assay [18]. Further, the Potency result in [2], in [3], in assay [5], in [13], in assay [14] and in assay [15] was “inactive” each time. For the same molecule, the Potency result in assay [17] is “inactive”. In addition, the max response in assay [7] was -7.96%.

In the case of `C=C(C)[C@@H]1CC=C(C)CC1`, the call in assay [1], in assay [4], in [10] and in [18] was inactive. The Potency entry in assay [2], in [3], in [5], in assay [8], in assay [9] and in [11] was “inactive” each time. The Potency result in [12], in assay [13], in [14], in [15], in [16] and in assay [17] was “inactive” throughout. Further, the max response in [7] is 1.3%.

`CC(C)C1OCCN1CCOC(=O)NCCCCCCNC(=O)OCCN1CCOC1C(C)C` (centres undefined): the result in [1], in [6], in assay [10] and in assay [18] was inactive. The Potency entry in [2], in [3], in assay [19], in [5], in [8] and in [11] was “inactive” each time. Moreover, the Potency result in assay [12], in assay [13], in [14], in [15], in [16] and in assay [17] was “inactive” each time. The max response in assay [7] was 1.59%.

In the case of `CN1C[C@@H]2C[C@H]1CN2c1cc2c(cc1F)c(=O)c(C(=O)O)cn2C1CC1`, the activity change, negative = cytotoxicity in [1] was 5.55% [at 15.8 µM]; in assay [5], 1.79% [at 15.8 µM]; in [13], -2.3% [at 15.8 µM]. Besides, the activity change, negative = cytotoxic was 9.47% [at 15.8 µM] in assay [2], 1.94% [at 15.8 µM] in assay [4], 4.04% [at 15.8 µM] in [10] and 6.14% [at 15.8 µM] in assay [18]. In addition, the cytotoxicity in assay [3] was -0.324% [at 15.8 µM]; in [11], 0.282% [at 15.8 µM]; in assay [15], 2.16% [at 15.8 µM]. The max response in assay [7] is 11.1%. Moreover, the activity change in [8] is -6.09% [at 15.8 µM, stronger effect = higher value]. The cytotoxicity increase in [9] was 2.35% [at 15.8 µM]; in [12], 4.83% [at 15.8 µM]; in assay [14], -7.04% [at 15.8 µM]; in [16] it was 0.396% [at 15.8 µM]; in [17], -14% [at 15.8 µM].
